Test results as given in the supplement of paper PMC10849652.
Of roughly 7,900 targets only a part is listed; those with a hit were picked by preference. About 0.6% of all pairs of compound and target were hits.

Compound: Cc1nc(Nc2n[nH]c3c2CN(C(=O)N[C@H](CN(C)C)c2ccccc2)C3(C)C)c2sccc2n1
Test: log2 fold change, soluble protein after heating vs DMSO (PISA); higher = thermal stabilisation; K562 cells, 10 uM, 30 min; active = over 0.2 and 3.5 SD of the protein, either way, in both replicates (recomputed)
Outline: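 K562 cells (2×10^6 cells/mL) were treated with 10 μM compound for 30 min, and aliquots were heated for 3 min over 48°C-58°C. Pooled aliquots were extracted in PBS with 0.5% NP-40 at 4°C, and the supernatant after 21,000xg for 90 min was measured by TMTpro 16plex LC-MS/MS with channel sums equalised. Reported thermal stability, relative to control samples and from duplicates, is a log2 fold change.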

Chain of UniProt P49448 (P49448 whole entry, looked up): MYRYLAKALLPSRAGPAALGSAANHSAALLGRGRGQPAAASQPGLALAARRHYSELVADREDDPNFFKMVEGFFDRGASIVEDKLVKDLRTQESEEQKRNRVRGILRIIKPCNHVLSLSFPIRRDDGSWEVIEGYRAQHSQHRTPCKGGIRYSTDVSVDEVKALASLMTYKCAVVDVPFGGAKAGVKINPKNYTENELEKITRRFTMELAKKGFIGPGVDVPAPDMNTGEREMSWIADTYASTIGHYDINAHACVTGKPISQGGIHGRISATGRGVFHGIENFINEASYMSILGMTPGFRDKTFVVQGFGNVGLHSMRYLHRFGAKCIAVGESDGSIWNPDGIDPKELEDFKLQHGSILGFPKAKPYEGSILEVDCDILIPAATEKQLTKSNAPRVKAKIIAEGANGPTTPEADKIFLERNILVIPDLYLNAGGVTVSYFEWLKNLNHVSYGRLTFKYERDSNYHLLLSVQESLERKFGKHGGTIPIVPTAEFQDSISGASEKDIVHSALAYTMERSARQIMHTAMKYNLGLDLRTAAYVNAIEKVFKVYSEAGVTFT
Chain of UniProt O00291 (O00291 whole entry, looked up): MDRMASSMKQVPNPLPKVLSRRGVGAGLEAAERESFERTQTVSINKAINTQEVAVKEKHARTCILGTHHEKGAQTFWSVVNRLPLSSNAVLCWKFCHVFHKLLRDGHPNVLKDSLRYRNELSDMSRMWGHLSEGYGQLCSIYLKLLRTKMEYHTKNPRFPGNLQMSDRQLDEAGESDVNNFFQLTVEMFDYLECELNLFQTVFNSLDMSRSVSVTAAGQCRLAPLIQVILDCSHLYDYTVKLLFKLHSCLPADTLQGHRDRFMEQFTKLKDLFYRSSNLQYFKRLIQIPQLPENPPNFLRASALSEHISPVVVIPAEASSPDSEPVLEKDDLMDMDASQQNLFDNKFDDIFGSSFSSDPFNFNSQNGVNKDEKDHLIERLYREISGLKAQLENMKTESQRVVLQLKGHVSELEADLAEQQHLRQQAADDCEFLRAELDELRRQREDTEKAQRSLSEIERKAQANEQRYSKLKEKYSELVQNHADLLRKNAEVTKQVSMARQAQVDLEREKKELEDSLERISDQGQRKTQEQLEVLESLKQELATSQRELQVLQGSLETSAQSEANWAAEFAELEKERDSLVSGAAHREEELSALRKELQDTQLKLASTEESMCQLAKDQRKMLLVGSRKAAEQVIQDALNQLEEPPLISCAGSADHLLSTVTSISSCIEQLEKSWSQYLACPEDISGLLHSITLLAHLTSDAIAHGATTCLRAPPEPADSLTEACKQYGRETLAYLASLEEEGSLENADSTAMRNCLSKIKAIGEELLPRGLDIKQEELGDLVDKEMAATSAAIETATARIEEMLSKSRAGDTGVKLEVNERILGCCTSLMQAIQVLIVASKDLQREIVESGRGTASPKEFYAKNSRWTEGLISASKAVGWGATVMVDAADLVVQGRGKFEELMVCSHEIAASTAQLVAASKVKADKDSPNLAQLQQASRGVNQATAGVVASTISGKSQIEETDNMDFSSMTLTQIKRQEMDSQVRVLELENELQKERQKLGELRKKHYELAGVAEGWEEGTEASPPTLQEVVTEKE
Chain of UniProt P36915 (P36915 whole entry, looked up): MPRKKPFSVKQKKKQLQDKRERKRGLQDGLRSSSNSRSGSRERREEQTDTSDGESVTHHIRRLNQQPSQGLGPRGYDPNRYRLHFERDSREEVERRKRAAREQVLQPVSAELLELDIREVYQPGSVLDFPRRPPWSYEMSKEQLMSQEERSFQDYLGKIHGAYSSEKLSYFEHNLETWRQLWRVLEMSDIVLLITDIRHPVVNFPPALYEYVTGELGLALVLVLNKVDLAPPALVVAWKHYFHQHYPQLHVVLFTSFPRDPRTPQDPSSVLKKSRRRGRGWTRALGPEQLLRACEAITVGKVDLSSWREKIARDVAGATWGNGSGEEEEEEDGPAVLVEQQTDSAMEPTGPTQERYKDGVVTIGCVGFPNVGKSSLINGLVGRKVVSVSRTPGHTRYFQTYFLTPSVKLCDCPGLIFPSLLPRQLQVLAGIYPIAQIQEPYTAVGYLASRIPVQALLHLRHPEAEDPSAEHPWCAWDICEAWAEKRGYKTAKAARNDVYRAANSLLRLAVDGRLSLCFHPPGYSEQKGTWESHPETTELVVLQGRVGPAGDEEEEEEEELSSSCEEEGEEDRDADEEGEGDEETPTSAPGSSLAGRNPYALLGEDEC
Chain of UniProt P37268 (P37268 whole entry, looked up): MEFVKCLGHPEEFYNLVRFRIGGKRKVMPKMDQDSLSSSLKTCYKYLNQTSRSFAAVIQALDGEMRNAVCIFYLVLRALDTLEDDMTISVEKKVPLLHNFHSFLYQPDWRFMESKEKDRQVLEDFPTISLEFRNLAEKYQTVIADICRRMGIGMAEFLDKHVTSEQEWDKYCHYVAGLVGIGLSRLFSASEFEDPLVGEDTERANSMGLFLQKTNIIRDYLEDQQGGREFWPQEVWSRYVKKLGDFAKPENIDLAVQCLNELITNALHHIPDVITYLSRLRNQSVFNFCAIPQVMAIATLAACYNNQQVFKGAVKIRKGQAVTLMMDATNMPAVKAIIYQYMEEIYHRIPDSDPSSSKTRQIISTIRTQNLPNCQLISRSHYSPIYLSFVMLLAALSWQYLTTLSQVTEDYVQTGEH
Chain of UniProt Q9Y6M1 (Q9Y6M1 whole entry, looked up): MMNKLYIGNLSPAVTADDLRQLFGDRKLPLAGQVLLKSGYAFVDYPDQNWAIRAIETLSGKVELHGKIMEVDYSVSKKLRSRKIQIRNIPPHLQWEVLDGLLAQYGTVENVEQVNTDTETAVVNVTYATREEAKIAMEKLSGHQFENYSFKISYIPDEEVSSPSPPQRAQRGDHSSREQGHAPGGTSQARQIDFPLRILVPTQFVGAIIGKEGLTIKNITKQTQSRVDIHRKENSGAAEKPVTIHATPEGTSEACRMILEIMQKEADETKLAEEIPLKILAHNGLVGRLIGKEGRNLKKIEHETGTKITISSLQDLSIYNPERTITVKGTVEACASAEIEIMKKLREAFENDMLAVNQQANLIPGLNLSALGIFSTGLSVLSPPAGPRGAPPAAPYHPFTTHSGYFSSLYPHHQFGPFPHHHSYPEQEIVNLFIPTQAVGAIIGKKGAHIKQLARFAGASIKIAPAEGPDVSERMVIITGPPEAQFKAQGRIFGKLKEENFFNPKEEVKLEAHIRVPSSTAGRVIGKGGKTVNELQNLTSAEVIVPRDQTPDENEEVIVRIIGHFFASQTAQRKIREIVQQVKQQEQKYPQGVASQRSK
Chain of UniProt Q5SSJ5 (Q5SSJ5 whole entry, looked up): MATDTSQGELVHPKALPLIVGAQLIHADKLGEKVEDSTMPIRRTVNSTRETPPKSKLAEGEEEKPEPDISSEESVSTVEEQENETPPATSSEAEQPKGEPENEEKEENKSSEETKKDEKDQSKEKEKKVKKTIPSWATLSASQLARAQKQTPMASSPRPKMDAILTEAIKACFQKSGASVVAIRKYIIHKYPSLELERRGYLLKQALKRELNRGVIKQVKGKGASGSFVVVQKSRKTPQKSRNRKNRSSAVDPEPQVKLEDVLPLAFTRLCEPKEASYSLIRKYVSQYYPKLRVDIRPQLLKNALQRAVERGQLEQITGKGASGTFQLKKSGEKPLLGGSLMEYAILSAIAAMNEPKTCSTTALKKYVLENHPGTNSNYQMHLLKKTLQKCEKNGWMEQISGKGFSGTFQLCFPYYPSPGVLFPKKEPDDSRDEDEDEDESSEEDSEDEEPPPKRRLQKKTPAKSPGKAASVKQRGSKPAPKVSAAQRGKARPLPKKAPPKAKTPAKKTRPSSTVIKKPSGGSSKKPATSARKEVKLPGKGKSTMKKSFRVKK
Chain of UniProt P09211 (P09211 whole entry, looked up): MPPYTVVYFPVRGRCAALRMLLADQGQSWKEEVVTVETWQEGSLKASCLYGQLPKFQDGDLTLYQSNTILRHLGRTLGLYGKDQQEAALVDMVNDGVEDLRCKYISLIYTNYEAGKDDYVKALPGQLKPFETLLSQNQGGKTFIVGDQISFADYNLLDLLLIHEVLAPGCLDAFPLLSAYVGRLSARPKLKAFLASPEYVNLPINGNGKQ
Chain of UniProt P22087 (P22087 whole entry, looked up): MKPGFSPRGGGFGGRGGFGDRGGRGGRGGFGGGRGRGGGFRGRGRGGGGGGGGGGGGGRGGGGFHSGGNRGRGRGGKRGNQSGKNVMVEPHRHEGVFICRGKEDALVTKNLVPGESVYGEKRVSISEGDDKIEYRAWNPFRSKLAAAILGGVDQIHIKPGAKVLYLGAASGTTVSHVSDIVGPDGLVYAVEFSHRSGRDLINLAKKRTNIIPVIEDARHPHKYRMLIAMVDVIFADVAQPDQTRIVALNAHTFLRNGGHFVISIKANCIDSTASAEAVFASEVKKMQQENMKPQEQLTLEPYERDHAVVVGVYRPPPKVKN
Chain of UniProt Q7Z4V5 (Q7Z4V5 whole entry, looked up): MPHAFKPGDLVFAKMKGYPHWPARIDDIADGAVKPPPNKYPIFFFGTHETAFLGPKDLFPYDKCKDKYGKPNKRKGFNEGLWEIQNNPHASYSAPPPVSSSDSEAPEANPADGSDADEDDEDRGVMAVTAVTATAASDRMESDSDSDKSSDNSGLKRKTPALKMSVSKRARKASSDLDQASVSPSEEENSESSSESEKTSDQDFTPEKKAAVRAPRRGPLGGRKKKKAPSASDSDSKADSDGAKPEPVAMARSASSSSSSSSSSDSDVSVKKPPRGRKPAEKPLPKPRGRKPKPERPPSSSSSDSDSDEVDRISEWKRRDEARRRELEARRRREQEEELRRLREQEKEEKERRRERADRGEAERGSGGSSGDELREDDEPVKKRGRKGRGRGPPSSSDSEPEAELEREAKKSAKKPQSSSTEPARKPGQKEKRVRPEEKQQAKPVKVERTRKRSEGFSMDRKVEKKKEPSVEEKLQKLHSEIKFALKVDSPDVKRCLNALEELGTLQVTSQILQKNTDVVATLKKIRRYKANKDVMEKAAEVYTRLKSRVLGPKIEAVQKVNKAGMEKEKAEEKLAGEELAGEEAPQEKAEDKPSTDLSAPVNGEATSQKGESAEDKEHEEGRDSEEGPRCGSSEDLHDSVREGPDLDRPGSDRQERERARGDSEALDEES

log2 fold change, inactive:
IGF2BP2 (UniProt Q9Y6M1) -0.018
FARS2 (UniProt O95363) 0.079
HECTD1 (UniProt Q9ULT8) -0.141
HRAS (UniProt P01112) 0.024
HMG20A (UniProt Q9NP66) -0.02
GCC2 (UniProt Q8IWJ2) -0.071
GAPVD1 isoform 6 (UniProt Q14C86) -0.092
GSTP1 (UniProt P09211) -0.017
GYS1 (UniProt P13807) -0.18
FBXO9 (UniProt Q9UK97) -0.354
HOMER1 (UniProt Q86YM7) 0.046
GLYR1 (UniProt Q49A26) 0.068
HIP1 (UniProt O00291) 0.063
HDGFL2 (UniProt Q7Z4V5) -0.061
GTF2E2 (UniProt P29084) -0.108
HIP1R (UniProt O75146) 0.016
FDFT1 (UniProt P37268) 0.071
HNRNPK isoform 2 (UniProt P61978) -0.206
GLRX3 (UniProt O76003) -0.022
HRC (UniProt P23327) -0.017
GNL1 (UniProt P36915) 0.05
GTF3C4 (UniProt Q9UKN8) -0.069
FECH isoform 2 (UniProt P22830) -0.04
GPD1 (UniProt P21695) 0.054
GPKOW (UniProt Q92917) -0.207
FBL (UniProt P22087) -0.017
GLUD2 (UniProt P49448) 0.21
HP1BP3 (UniProt Q5SSJ5) -0.008
HADHB (UniProt P55084) -0.106
HSPA8 (UniProt E9PK54) -0.011
FERMT3 (UniProt Q86UX7) -0.053
GDI1 (UniProt P31150) 0.017
FOXK1 (UniProt P85037) -0.816
FNTB (UniProt P49356) 0.177
